Assay [1] can be described thus: qHTS assay to identify small molecule antagonists of the thyroid receptor (TR) signaling pathway - cell viability counter screen (AID 743064). Note: nearly all actives have a fitted effect of over 50% in size. In short, it runs like this:
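Rat GH3 pituitary tumor cells stably expressing two TR response elements driving luciferase were plated, rested 4 h, then dosed with library compounds and T3 (1 nM final). After 23.5 h at 37 °C, CellTiter-Fluor was added for 30 min and fluorescence recorded.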
Background: qHTS replaces the single test concentration by a dilution series.

Assay [2] can be described thus: qHTS assay to identify small molecule antagonists of the thyroid receptor (TR) signaling pathway (AID 743065). Note: nearly all actives have a fitted effect of over 55% in size. Note: potency is the fitted concentration of half-maximal effect. In short, it runs like this:
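GH3.TRE-Luc rat pituitary cells (two TREs driving luciferase) were dosed with compound, then stimulated with 1 nM T3 (final) for 23.5 h at 37 C. ONE-Glo luminescence was the read-out, with CellTiter-Fluor fluorescence as the cytotoxicity counter-screen.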

In assay [3] the test system is thyroid hormone receptor (rat, GH3 cells). The experiment in a line: qHTS assay to identify small molecule agonists of the thyroid receptor (TR) signaling pathway (AID 743066; calls by dose curve).
For assay [4], the target named is Estrogen receptor (Homo sapiens) (UniProt P03372). Put plainly: qHTS assay to identify small molecule antagonists of the estrogen receptor alpha (ER-alpha) signaling pathway (AID 743069; active = well fitted curve in the direction sought with a large enough effect in the signal ratio in the repeat runs, not every such curve was filed as active; inconclusive = weak or mixed curves, or effect the other way; inactive = no such curve, though single readings can be large or run the other way; the % refers to the signal ratio; note: potency is the fitted concentration of half-maximal effect). In short, it runs like this:
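In this cell-based reporter format, GripTite HEK293 cells harbouring ER-alpha-UAS-bla were grown overnight with 2% charcoal-stripped FBS, dosed with DMSO-dissolved compounds, then challenged with 17beta-estradiol. After 18 hr at 37C, beta-lactamase activity was detected by FRET fluorescence.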

The nature of assay [5]: qHTS assay to identify small molecule antagonists of the estrogen receptor alpha (ER-alpha) signaling pathway - cell viability counter screen (AID 743074; calls by dose curve; note: nearly all actives have a fitted effect of over 45% in size).
The target in assay [6] is Estrogen receptor (Homo sapiens) (UniProt P03372). The experiment in a line: qHTS assay to identify small molecule agonists of the estrogen receptor alpha (ER-alpha) signaling pathway (AID 743075; calls by dose curve).
Assay [7] has the same target. The experiment in a line: qHTS assay to identify small molecule agonists of the estrogen receptor alpha (ER-alpha) signaling pathway using the BG1 cell line (AID 743079). Note: nearly all actives have a fitted effect of over 20% in size. Note: potency is the fitted concentration of half-maximal effect.
Assay [8] in a line: qHTS assay to identify small molecule antagonists of the estrogen receptor alpha (ER-alpha) signaling pathway using the BG1 cell line (AID 743080; calls by dose curve;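 note: BG1 cells stimulated with 17beta-estradiol alongside compound; series mostly up to about 70 µM; nearly all actives have a fitted effect of over 25% in size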). In short, it runs like this:
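Luciferase inhibition measured with ONE-Glo after 30 min at RT in BG1Luc4E2 cells given test compounds and 17beta-estradiol for 21.5 h at 37 C; CellTiter-Fluor viability read in the same wells beforehand.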

A short description of assay [9]: qHTS assay to identify small molecule antagonists of the estrogen receptor alpha (ER-alpha) signaling pathway using the BG1 cell line - cell viability counter screen (AID 743081).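 Note: compound given together with 17beta-estradiol as the ER stimulus; series mostly up to about 70 µM; nearly all actives have a fitted effect of over 45% in size.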
A further assay concerns the target Aromatase (Homo sapiens) (UniProt P11511). Put plainly: qHTS assay to identify aromatase inhibitors (AID 743083). Note: series mostly up to about 70 µM; nearly all actives have a fitted effect of over 55% in size.
A short description of assay [10]: qHTS assay to identify aromatase inhibitors - cell viability counter screen (AID 743084).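 Note: cells stimulated with testosterone during compound exposure; nearly all actives have a fitted effect of over 55% in size.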
Assay [11] addresses Aryl hydrocarbon receptor (Homo sapiens) (UniProt P35869). The experiment in a line: qHTS assay to identify small molecule that activate the aryl hydrocarbon receptor (AhR) signaling pathway (AID 743085).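 For activation: HG2L7.5c1 human HepG2 liver cells with stably integrated DRE-driven firefly reporter; series mostly up to about 70 µM.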 Note: nearly all actives have a fitted effect of over 15% in size. Note: potency is the fitted concentration of half-maximal effect. In short, it runs like this: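 Compounds were tested in HepG2 hepatocellular carcinoma cells harbouring a stably integrated luciferase gene under control of 20 DREs. Increased reporter signal after 24 h treatment at 37C was taken as AhR activation.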

Assay [12] is described as follows: qHTS assay to identify small molecule that activate the aryl hydrocarbon receptor (AhR) signaling pathway - cell viability counter screen (AID 743086).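 Note: HepG2 liver cells carrying the AhR DRE luciferase reporter; series mostly up to about 70 µM; nearly all actives have a fitted effect of over 45% in size.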 In short, it runs like this:
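HepG2-AhR-luc (HG2L7.5c1) cells, 4000/well, treated 24 h at 37 C with compound; viability measured as CellTiter-Fluor fluorescence after 30 min in the same wells as the luciferase read.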

Assay [13] has as its target Peroxisome proliferator-activated receptor gamma (Homo sapiens) (UniProt P37231). Put plainly: qHTS assay to identify small molecule agonists of the peroxisome proliferator-activated receptor gamma (PPARg) signaling pathway (AID 743094; active = well fitted activation curve with a large enough effect in the signal ratio in the repeat runs, not every such curve was filed as active; inconclusive = weak or mixed curves, or effect the other way; inactive = no such curve, though single readings can be large or run the other way; the % refers to the signal ratio). In short, it runs like this:
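Fluorescence-based beta-lactamase readout in HEK293H PPARg UAS-bla cells after 17 h compound exposure (37C) and 1 h B/G FRET substrate incubation at room temperature.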

The target is the same in assay [14]. The experiment in a line: qHTS assay to identify small molecule antagonists of the peroxisome proliferator-activated receptor gamma (PPARg) signaling pathway (AID 743191; calls by dose curve; note: series mostly up to about 63 µM; nearly all actives have a fitted effect of over 30% in size). In short, it runs like this:
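GeneBLAzer PPARg UAS-bla HEK293H cells, 5 h post-plating, exposed to compounds 17 h at 37C. LiveBLAzer B/G FRET substrate added for 1 h at room temperature; beta-lactamase reporter read by fluorescence intensity.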

A short description of assay [15]: qHTS assay to identify small molecule antagonists of the peroxisome proliferator-activated receptor gamma (PPARg) signaling pathway - cell viability counter screen (AID 743194). Note: nearly all actives have a fitted effect of over 55% in size. In short, it runs like this: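 Cytotoxicity counter screen in PPARg-bla HEK293H cells, same wells as reporter assay. Compounds plus 50 nM rosiglitazone (final) for 17 h at 37 C, then viability read by CellTiter-Glo luminescence.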

The nature of assay [16]: qHTS assay for small molecule agonists of the antioxidant response element (ARE) signaling pathway - cell viability counter screen (AID 743203; calls by dose curve; note: nearly all actives have a fitted effect of over 55% in size). In short, it runs like this:
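Parallel cytotoxicity read-out for the ARE-bla screen: HepG2 reporter cells, 16 hrs with compounds, then CellTiter-Glo luminescence.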

Assay [17] in a line: qHTS assay for small molecule activators of the heat shock response signaling pathway - cell viability counter screen (AID 743209). Note: nearly all actives have a fitted effect of over 50% in size. In short, it runs like this: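 To flag cytotoxic compounds, HSE-bla HeLa cells plated at 1500 cells/well were dosed for 5 h at 37 C, followed by the reporter FRET read and then CellTiter-Glo, with luminescence recorded 30 min after reagent addition.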

The nature of assay [18]: qHTS assay for small molecule agonists of the antioxidant response element (ARE) signaling pathway (AID 743202; active = well fitted activation curve with a large enough effect in the signal ratio in the repeat runs, not every such curve was filed as active; inconclusive = weak or mixed curves, or effect the other way; inactive = no such curve, though single readings can be large or run the other way; the % refers to the signal ratio). In short, it runs like this: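 HepG2 ARE-bla cells; 16 h treatment at 37 C; FRET-based beta-lactamase fluorescence read after 2 h substrate incubation at room temperature.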
The nature of assay [19]: qHTS assay for small molecule activators of the heat shock response signaling pathway (AID 743210; active = well fitted activation curve with a large enough effect in the signal ratio in the repeat runs, with a control signal flat, not every such curve was filed as active; inconclusive = weak or mixed curves; the % refers to the signal ratio;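 note: HeLa cells with beta-lactamase reporter driven by heat shock elements; series mostly up to about 63 µM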). In short, it runs like this: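 Following overnight attachment, HSE-bla HeLa cells received test compounds for 5 h at 37 C; beta-lactamase activity was then detected via FRET substrate fluorescence.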

The source of these data is PubChem BioAssay (Tox21).

Structures are written as SMILES. Several values for one entry are separate records, joined by “and”; a condition that tells them apart may be missing. Identical values can stand only once. Where a structure was tested more than once in an assay, its records may differ in their call. Activity calls are given as the source filed them. Unless noted, calls come from the whole dose curve; as a rule, active = well fitted curve in the direction sought with a large enough effect in the repeat runs; inconclusive = weak or mixed curves; inactive = no such curve, though single readings can be large; an effect the other way counts as inactive or inconclusive.

Sequence of Aryl hydrocarbon receptor (Homo sapiens) (P35869 whole entry, looked up): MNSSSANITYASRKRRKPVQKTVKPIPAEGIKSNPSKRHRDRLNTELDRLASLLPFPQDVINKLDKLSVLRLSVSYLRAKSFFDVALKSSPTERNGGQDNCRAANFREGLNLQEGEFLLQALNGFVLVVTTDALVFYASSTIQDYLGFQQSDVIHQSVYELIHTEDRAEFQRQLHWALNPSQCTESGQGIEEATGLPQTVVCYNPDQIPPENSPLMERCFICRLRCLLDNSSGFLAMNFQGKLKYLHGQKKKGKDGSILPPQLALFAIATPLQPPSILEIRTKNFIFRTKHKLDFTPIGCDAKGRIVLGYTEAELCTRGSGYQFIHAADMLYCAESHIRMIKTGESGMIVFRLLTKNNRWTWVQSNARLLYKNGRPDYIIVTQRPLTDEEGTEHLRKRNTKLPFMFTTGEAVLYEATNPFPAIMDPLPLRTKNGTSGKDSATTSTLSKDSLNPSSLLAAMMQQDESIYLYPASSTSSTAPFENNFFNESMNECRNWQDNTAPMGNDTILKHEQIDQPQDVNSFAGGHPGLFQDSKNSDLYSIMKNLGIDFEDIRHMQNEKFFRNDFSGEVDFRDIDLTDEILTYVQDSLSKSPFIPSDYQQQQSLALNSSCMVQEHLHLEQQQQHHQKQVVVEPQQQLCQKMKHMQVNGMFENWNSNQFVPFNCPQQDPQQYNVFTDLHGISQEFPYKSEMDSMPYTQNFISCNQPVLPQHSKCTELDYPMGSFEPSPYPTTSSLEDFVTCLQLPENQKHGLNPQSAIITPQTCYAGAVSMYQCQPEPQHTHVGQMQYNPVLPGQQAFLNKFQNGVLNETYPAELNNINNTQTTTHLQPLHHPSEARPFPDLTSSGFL
Sequence of Aromatase (Homo sapiens) (P11511 whole entry, looked up): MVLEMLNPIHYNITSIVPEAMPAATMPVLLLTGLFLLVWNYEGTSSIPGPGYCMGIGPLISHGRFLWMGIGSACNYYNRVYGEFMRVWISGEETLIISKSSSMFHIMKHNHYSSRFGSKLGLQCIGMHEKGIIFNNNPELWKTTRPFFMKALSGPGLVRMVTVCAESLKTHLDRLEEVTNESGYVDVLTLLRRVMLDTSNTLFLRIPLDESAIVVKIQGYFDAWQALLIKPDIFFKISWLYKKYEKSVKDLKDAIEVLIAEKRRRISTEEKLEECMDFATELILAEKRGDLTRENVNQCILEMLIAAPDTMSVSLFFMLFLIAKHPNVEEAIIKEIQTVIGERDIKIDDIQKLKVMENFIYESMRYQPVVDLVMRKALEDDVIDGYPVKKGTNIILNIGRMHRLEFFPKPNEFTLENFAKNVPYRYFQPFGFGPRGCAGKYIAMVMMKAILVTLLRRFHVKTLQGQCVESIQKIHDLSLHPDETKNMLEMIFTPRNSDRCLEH
Sequence of Peroxisome proliferator-activated receptor gamma (Homo sapiens) (P37231 whole entry, looked up): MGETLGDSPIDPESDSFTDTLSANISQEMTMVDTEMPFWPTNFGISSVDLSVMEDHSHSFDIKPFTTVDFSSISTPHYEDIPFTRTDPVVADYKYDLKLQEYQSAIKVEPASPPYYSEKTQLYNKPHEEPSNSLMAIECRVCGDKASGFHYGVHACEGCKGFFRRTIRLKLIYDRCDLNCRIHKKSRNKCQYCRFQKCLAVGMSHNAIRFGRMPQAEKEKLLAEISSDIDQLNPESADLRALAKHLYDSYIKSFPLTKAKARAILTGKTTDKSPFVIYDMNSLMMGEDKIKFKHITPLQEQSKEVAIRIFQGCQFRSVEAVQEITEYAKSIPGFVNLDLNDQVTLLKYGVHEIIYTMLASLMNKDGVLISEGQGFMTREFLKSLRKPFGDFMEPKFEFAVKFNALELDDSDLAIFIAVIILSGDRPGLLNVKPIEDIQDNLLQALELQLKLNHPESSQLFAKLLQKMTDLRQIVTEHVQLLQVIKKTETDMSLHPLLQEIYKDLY
Sequence of Estrogen receptor (Homo sapiens) (P03372 whole entry, looked up): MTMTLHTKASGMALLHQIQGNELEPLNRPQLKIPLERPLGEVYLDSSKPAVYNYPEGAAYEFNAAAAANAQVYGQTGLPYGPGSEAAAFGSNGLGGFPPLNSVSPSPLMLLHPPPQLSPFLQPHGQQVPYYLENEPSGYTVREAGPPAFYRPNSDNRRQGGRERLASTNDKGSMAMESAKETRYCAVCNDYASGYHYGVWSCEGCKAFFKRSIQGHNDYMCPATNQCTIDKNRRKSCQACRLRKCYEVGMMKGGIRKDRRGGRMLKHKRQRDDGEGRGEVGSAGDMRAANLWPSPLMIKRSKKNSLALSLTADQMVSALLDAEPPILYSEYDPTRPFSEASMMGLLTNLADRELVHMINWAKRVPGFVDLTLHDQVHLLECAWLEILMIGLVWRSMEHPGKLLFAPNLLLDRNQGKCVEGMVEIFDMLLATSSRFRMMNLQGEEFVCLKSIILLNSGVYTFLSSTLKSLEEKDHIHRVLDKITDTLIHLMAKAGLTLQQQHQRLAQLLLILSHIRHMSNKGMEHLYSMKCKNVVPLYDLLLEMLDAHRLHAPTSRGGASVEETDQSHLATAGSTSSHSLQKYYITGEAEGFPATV

In the case of `C=CC(C)CCCC(C)(C)O` (stereo unspecified), the Potency entry in [1], in [2], in [4], in assay [6], in assay [7] and in assay [9] was “inactive” in each case. The Potency entry (in the assay with Aromatase (Homo sapiens); in assay [10]; in [11]; in assay [12]; in [16]) was “inactive” throughout. The compound was called inactive in assay [3], in assay [5], in assay [8], in assay [13], in assay [14] and in assay [15]. In addition, the compound was called inactive in [17].
As for `CN(C)c1ccc(O)c2c1C[C@H]1C[C@H]3[C@H](N(C)C)C(=O)C(C(N)=O)=C(O)[C@@]3(O)C(=O)C1=C2O`, the Potency entry in assay [1], in [2], in [4], in [6], in [7] and in [9] was “inactive” each time. Also, the Potency entry (in the assay with Aromatase (Homo sapiens); in assay [10]; in assay [12]; in assay [18]; in assay [16]) was “inactive” in each case. The call in assay [3], in [5], in assay [8], in assay [15], in assay [17] and in [19] was inactive. The Potency result in assay [11] is “inactive and 7.7 µM (active)”.
`CCCCCCCCCCO`: the Potency entry in assay [1], in [2], in assay [4], in [6], in assay [7] and in assay [9] was “inactive” throughout. In addition, the Potency result (in the assay with Aromatase (Homo sapiens); in assay [10]; in assay [11]; in assay [12]; in assay [18]; in assay [16]) was “inactive” throughout. In addition, the call in assay [3], in [5], in assay [8], in [13], in [14] and in assay [15] was inactive. Also, the call in assay [17] and in assay [19] was inactive.
For `O=C(O)c1ccccc1C(=O)O`, the Potency entry in assay [1], in assay [2], in [4], in assay [6], in assay [7] and in assay [9] was “inactive” each time. The Potency entry (with Aromatase (Homo sapiens); in [10]; in assay [12]; in [18]; in assay [16]) was “inactive” in each case. Besides, the outcome in assay [3], in [5], in assay [8], in [15], in [17] and in assay [19] was inactive.
For the compound `CC(C)c1cccc(C(C)C)c1`, the Potency entry in assay [1], in assay [2], in [4], in assay [6], in [7] and in assay [9] was “inactive” throughout. Further, the Potency entry (in the assay with Aromatase (Homo sapiens); in [10]; in assay [11]; in assay [12]; in [16]) was “inactive” each time. The call in assay [3], in assay [5], in assay [8], in [13], in assay [14] and in assay [15] was inactive. For the same compound, the compound was classed as inactive in [17] and in assay [19].
As for `Brc1ccc(Br)c(Br)c1`, the Potency result in assay [1], in assay [2], in [4], in assay [6], in assay [7] and in assay [9] was “inactive” each time. For the same compound, the Potency entry (in the assay with Aromatase (Homo sapiens); in [10]; in assay [11]; in assay [12]; in [18]; in assay [16]) was “inactive” each time. Besides, the call in [3], in assay [5], in [8], in assay [13], in assay [14] and in assay [17] was inactive. In addition, the compound was called inactive in [19].
As for `OC1C(O)C(O)C(O)C(O)C1O` (stereo unspecified), the Potency result in assay [1], in assay [2], in [4], in [6], in assay [7] and in [9] was “inactive” throughout. The Potency result (in the assay with Aromatase (Homo sapiens); in assay [10]; in assay [11]; in assay [12]; in assay [18]; in assay [16]) was “inactive” in each case. The compound was called inactive in [3], in assay [5], in [8], in [13], in [14] and in assay [17]. The outcome in assay [19] was inactive.
For the compound `CCCCOC(=O)c1ccc(N)cc1`, the Potency entry (in assay [1]; in assay [6]; in [9]; with Aromatase (Homo sapiens); in assay [10]; in assay [12]) was “inactive” throughout. Further, the Potency entry in [16] is “inactive”. For the same compound, the Potency in assay [2] is 21.1 µM (active) and 21.4 µM (active); in assay [4] it was 24.2 µM [inconclusive] (active); in [7] it was 23.7 µM (active) and 33.9 µM (active); in assay [11] it was 23.7 µM (active). In addition, the compound was classed as inactive in assay [3], in [5], in [15], in assay [17] and in [19].
